Screens (PubChem)
D2 ag-1 = D2 dopamine receptor (human) agonism; P14416; HEK293 T-REx D2 cells, calcium flux agonist mode; activation, % at 2 µM; 340,000 tested, 0.53% active;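 active = activation over 3 SD above normal in the single-dose calcium agonist read, cut at about 30% in these data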; note: 0% is about no effect
Target sequence (P14416 whole entry, looked up): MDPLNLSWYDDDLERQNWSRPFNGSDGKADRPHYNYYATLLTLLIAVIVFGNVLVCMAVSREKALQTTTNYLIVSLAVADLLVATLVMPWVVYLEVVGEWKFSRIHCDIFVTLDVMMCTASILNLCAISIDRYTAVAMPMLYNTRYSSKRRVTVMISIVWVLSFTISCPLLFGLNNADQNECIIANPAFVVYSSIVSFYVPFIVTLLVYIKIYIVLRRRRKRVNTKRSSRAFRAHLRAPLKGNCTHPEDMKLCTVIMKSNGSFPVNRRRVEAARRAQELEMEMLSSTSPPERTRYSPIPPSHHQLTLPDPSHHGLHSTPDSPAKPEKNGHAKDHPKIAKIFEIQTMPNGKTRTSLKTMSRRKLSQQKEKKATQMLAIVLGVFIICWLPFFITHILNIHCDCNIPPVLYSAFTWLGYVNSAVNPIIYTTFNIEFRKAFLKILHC
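Calcium-flux readout, 1 cycle/sec over 180 s following compound pin transfer, in inducible HEK293 Trex D2 cells (force-coupled); dopamine controls included. Positive calcium responses during this window marked compounds as potential agonists.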
D2 antag = D2 dopamine receptor (human) antagonism; HEK293 TREx D2 cells, calcium flux, dopamine EC80; inhibition, % at 10 µM; 340,000 tested, 2% active; P14416; in the data active = inhibition above about 30%; inactive = below that, where a call was filed; note: 0% is about no effect
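Compounds are added to dye-loaded, induced HEK293 T-REx cells coupled to calcium release via D2; after a 3 min kinetic read an EC80 dopamine stimulus is given and fluorescence is recorded for 3 more min.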
D2 PAM-1 = human D2 receptor positive allosteric modulation | AID 624464 | 360,000 tested, 0.23% active | DiscoveRx D2 beta-arrestin cells, luminescence, 90 min; 100% = 57 uM dopamine signal | potentiation, % (no concentration beside the values); in the data active = potentiation above about 50%; inconclusive = mostly about 30% to 49%
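PathHunter beta-arrestin assay in DiscoveRx D2 cells. Compounds were added with an EC20 of dopamine (50 nM final) for 90 min at 37 deg C. Luminescence was read 1 h after detection reagent, with 57 uM dopamine as the EC100 control.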
D2 PAM-2 = positive allosteric modulators of human D2 dopamine receptor. P14416. potentiation, % at 10 µM. 340,000 tested, 0.34% active. HEK293 T-REx D2, calcium flux, EC20 dopamine potentiation;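 active = potentiation over 3 SD above the plate norm, cut at about 30% in these data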; note: 0% is about no effect
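Primary screen. Calcium kinetics in induced HEK293 T-REx D2 cells: compound pre-addition 180 s, EC20 dopamine, 180 s more.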
D2 ag-2 = agonists of human D2 dopamine receptor (beta-arrestin); DiscoveRx PathHunter D2 beta-arrestin, luminescence, 90 min; 100% = 57 uM dopamine signal; P14416; AID 624465; 360,000 tested, 0.084% active; activation, % (test concentration not listed); in the data active = activation above about 40%; inconclusive = between about 15% and that limit
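Agonist mode: compounds alone added to overnight-plated D2 PathHunter cells for 90 min at 37 C, with 57 uM final dopamine (EC100) defining full response. Beta-arrestin recruitment detected by chemiluminescent reagent, read after 1 h at ambient temperature.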
D3 ag = confirmation of human D3 dopamine receptor agonists, beta-arrestin | shares compounds with D2 ag-1 | DiscoveRx D3 beta-arrestin cells, luminescence, 90 min | Potency, µM (doses to about 76.9 µM), for the others: top-dose activation, actives largely listed as activators | 2,300 tested, 4% active;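 note: potency is the fitted concentration of half-maximal effect; 100% = dopamine control response; nearly all actives have a fitted effect of over 70% in size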
D2 ag-3 = D2 receptor agonism, beta-arrestin counterscreen; shares compounds with D2 ag-1; DiscoveRx PathHunter D2 beta-arrestin, luminescence, 90 min; response scale: percent relative to full dopamine signal; Potency, µM (doses to about 76.9 µM), inactives show at the highest dose activation, hits mostly activators; 2,300 tested, 5.9% active; note: potency is the fitted concentration of half-maximal effect; % of control where 0% means no effect; nearly all actives have a fitted effect of over 70% in size
The depositor's hits bear a star; ? = inconclusive; nt = no result shown; ! = a repeat was not active. Shown are actives, neighbours in structure and some others; about 2.4% of the full set was active somewhere. Unless noted, calls come from the whole dose curve; as a rule, active = well fitted activation curve with a large enough effect; inconclusive = small, poorly fitted or top-dose-only effect; inactive = flat fitted curve, though single readings scatter.

SMILES | D2 ag-1 | D2 antag | D2 PAM-1 | D2 PAM-2 | D2 ag-2 | D3 ag | D2 ag-3
COc1ccc(-c2nc3cc(C(C)C)ccc3o2)cc1NC(=O)c1ccc(C)c(Cl)c1 | 0 | nt | nt | -2 | nt | nt | nt
C[C@H]1CN([C@@H](C)CO)S(=O)(=O)c2ccc(-c3cncnc3)cc2O[C@H]1CN(C)C(=O)NC1CCCC1 | nt | nt | nt | nt | -3 | nt | nt
CCOc1nc(NCCC2=CCCCC2)nc(N2CCOCC2)n1 | 0 | -15 | 0 | 6 | -3 | nt | nt
CCOc1ccc(NC(=O)CCN2CCN(c3ccccc3F)CC2)cc1 | 79* | 77* | 14 | -20 | ? | ? | ?
CCOP(=O)(OCC)c1nc(-c2ccc(Br)cc2)oc1N1CCCCC1 | nt | nt | -4 | nt | -1 | nt | nt
C=CCN(CC=C)CCOc1cc(C)ccc1[N+](=O)[O-] | 21 | -8 | -3 | -28 | -3 | 7% | 6%
COC(=O)[C@@H](CC(C)C)NS(=O)(=O)N(Cc1ccccc1)[C@@H](CC(C)C)C(=O)OC | -1 | 2 | -4 | -3 | -3 | -15% | -3%
COc1ccc(Nc2nc(N)nc(CN3CCN(c4ccc(F)cc4)CC3)n2)cc1 | 43* | 17 | 5 | -25 | 7 | 1% | 11%
CCCCC(=O)OCc1c(-c2cccc(OC)c2)ncc2ccccc12 | -1 | 25 | -3 | -4 | 1 | -8% | 2%
COc1cccc(S(=O)(=O)NCc2ccc(C(=O)N3CCN(c4ccccc4OC)CC3)cc2)c1 | nt | nt | nt | -24 | nt | -1% | 7%
Cc1ccc(NC(=O)CNC(=O)c2ccc3c(c2)OCO3)nc1 | 1 | 5 | -9 | -2 | 2 | -14% | -4%
CCCn1c(Nc2ccccc2)nc2ccccc21 | 0 | -17 | -31 | -5 | -6 | nt | nt
O=C(CN1CCN(c2cccc(Cl)n2)CC1)N1CC(O)CO1 (stereo not drawn) | 0 | 3 | -8 | -3 | 0 | nt | nt
CC1(C)CC(=O)C=C(c2cccc(OC(=O)c3ccc(-c4ccccc4)cc3)c2)C1=O | nt | nt | 1 | nt | -10 | nt | nt
COc1ccc(-c2[nH]ncc2CN2CCN(C(=O)c3cccs3)CC2)c(F)c1 | 0 | 14 | 11 | 2 | -3 | nt | nt
CCCCC(O)CN1CCC(c2ccccc2)CC1 (stereo not drawn) | 52* | 48* | -47 | -25 | -1 | -10% | 2%
COC(=O)CN(C)C(=O)CC1C(=O)NCCN1CC(C)(C)C (stereo not drawn) | 40* | -3 | -3 | -12 | -2 | -5% | -1%
COc1ccc(C(CNC(=O)c2oc3ccc(Br)cc3c2C)N2CCCCC2)cc1 (stereo not drawn) | 0 | -25 | -32 | -14 | 4 | nt | nt
Cc1ccc(CNC(=O)CCn2cc(-c3ccc(F)cc3)nc2-c2ccncc2)cc1 | -1 | -7 | -16 | -13 | -3 | nt | nt
O=C(COC(=O)/C=C/c1cccs1)NC(c1ccccc1)c1ccccc1 | -2 | -2 | 15 | -5 | 0 | nt | nt
COc1cc(CNCCN2CCOCC2)ccc1OCC(=O)NC(C)(C)C | 34* | 5 | -4 | -15 | -2 | -8% | -2%
Cc1ccc(O)c(NC(=S)NC(=O)Cc2ccc(Cl)cc2)c1 | nt | nt | -6 | nt | 2 | -7% | -2%
OC(COc1ccc(Cl)c2ccccc12)CN1CCN(c2ccccn2)CC1 (stereo not drawn) | 54* | 35* | -24 | -21 | 5 | 14µM* | ?
CCOc1ccc(Nc2nc(N)nc(CN3CCN(c4ccccc4F)CC3)n2)cc1 | 48* | 33* | -3 | -18 | 8 | 15% | ?
CN1CCC(OC(c2ccccc2)c2ccccc2)CC1 | -2 | -17 | -25 | -22 | -3 | nt | nt
SMILES | D2 ag-1 | D2 antag | D2 PAM-1 | D2 PAM-2 | D2 ag-2 | D3 ag | D2 ag-3
O=C(NCCc1ccc(Cl)cc1)c1ccc(CS(=O)(=O)Cc2ccccc2F)o1 | 0 | nt | nt | -6 | nt | nt | nt
CC1=C(CCN2CCN(C3CCCC3)C(CCO)C2)C(C)(C)CCC1 (stereo not drawn) | -1 | -20 | -14 | -29 | -1 | nt | nt
COCCN(C(=O)C1CCN(C(=O)c2ccccc2C)CC1)c1c(N)n(CC(C)C)c(=O)[nH]c1=O | 0 | -6 | -4 | 5 | 0 | -1% | -2%
OC(COCc1ccc(Cl)cc1)CN1CCN(c2ccccn2)CC1 (stereo not drawn) | 83* | 84* | -1 | -24 | 45* | ? | ?
CC(=O)c1cccc(OCC(O)CNCCc2ccc(Cl)cc2)c1 (stereo not drawn) | 1 | -13 | -32 | 5 | 3 | nt | nt
COc1ccc(NC(=O)CN(C)C(=O)C2CSC3(C)CCC(=O)N23)cc1 (stereo not drawn) | 1 | -10 | 6 | 0 | -3 | -3% | 1%
NC(=S)N=Nc1c(O)n(Cc2ccc(F)cc2)c2ccccc12 | 0 | 19 | -4 | -1 | -1 | nt | nt
COC(=O)c1ccc2c(=O)n(CCCCCC(=O)NCc3ccc(OC)cc3)c(=O)[nH]c2c1 | 0 | nt | nt | -13 | nt | nt | nt
COc1ccc(N=C(N)SCc2ccccn2)cc1 | 33* | 45* | -9 | -7 | -2 | 3% | -7%
COc1ccccc1/C=C/C(=O)OCC(=O)Nc1ccc2c(c1)OCCO2 | 0 | -10 | -9 | 3 | -4 | nt | nt
Nc1nc(CN2CCN(c3ccccn3)CC2)nc(Nc2ccc(F)cc2)n1 | 74* | 73* | 17 | -24 | ? | -8% | ?
COc1cc(NC(=O)CSc2nc3nc(C)c(Cc4ccc(C)cc4)c(C)n3n2)cc(OC)c1 | -1 | nt | nt | 0 | nt | nt | nt
O=C(O)C1CC(=O)n2c(nc3ccccc32)S1 (stereo not drawn) | 0 | 5 | 8 | 21 | -4 | nt | nt
Cc1ccccc1NC(NC(=O)c1cccs1)C(Cl)(Cl)Cl (stereo not drawn) | 2 | 8 | -8 | -1 | 1 | nt | nt
O=C(NCc1cccnc1)C(=O)NCC(c1ccco1)N1CCN(c2ccccc2)CC1 (stereo not drawn) | 32* | 19 | 8 | -8 | ? | ? | ?
O=C(O)C1C2C=CC(C2)C1C(=O)NCCc1ccccc1 (stereo not drawn) | 53* | 23 | 15 | -12 | 8 | 0% | 0%
Cc1c(O)c(=O)ccn1C | 57*! | 31*! | 6 | -14 | -1 | 0% | -3%
Cc1cccc(N2CCN(CC(O)COc3ccccc3)CC2)c1 (stereo not drawn) | nt | nt | -17 | nt | 3 | nt | nt
COc1ccc(NC(=O)CN2CCN(c3ccccn3)CC2)cc1Cl | 66* | -12 | -5 | -19 | 9 | ? | 14%
Cc1cccc(C)c1NC(=O)NCCCN1CCN(c2ccccc2)CC1 | 74*! | 72* | -12 | -29 | ? | ? | ?
